28 molecules from PubChem BioAssay (Tox21) can be followed below.

A short description of assay [1]: qHTS assay to identify small molecule agonists of the peroxisome proliferator-activated receptor delta (PPARd) signaling pathway - cell viability counter screen (AID 743211). Further: nearly all actives have a fitted effect of over 55% in size. Further: potency means the concentration at half of the fitted maximal effect. The procedure, abridged:
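Viability of GeneBLAzer PPARd UAS-bla HEK293H cells was assessed after 17 h compound incubation at 37C, using CellTiter-Glo reagent added after the reporter read and luminescence recorded 30 min later.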
A general note: In qHTS, concentration-response curves come from the screen itself.

A short description of assay [2]: qHTS assay to identify small molecule antagonists of the peroxisome proliferator-activated receptor delta (PPARd) signaling pathway - cell viability counter screen (AID 743213). Further: nearly all actives have a fitted effect of over 50% in size. Further: potency means the concentration at half of the fitted maximal effect. The procedure, abridged: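 Cytotoxicity counter screen: CellTiter-Glo luminescence read 30 min after addition, in the same wells as the reporter assay. There, PPARd UAS-bla HEK293H cells (3000/well) were treated 17 h at 37 C with compound and 300 nM L165041.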

A short description of assay [3]: qHTS assay to identify small molecule agonists of the farnesoid-X-receptor (FXR) signaling pathway - cell viability counter screen (AID 743218). Further: nearly all actives have a fitted effect of over 45% in size. Further: potency means the concentration at half of the fitted maximal effect. The method, boiled down: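 Viability of FXR-bla HEK 293T cells is measured by ATP-based CellTiter-Glo luminescence following 16 h compound treatment at 37 C and a prior 2 h room-temperature beta-lactamase substrate step.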

A short description of assay [4]: qHTS assay to identify small molecule antagonists of the farnesoid-X-receptor (FXR) signaling pathway - cell viability counter screen (AID 743221; active means well fitted cell-killing curve with a large enough effect in the repeat runs, not every such curve was filed as active; further: nearly all actives have a fitted effect of over 50% in size; further: potency means the concentration at half of the fitted maximal effect). The method, boiled down:
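Quantitative HTS of the Tox21 10K library run in parallel with the beta-lactamase reporter read. HEK 293T cells carrying a UAS-driven bla reporter got compound and 50 uM CDCA (final) for 16 h; ATP-based luminescence followed.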

Assay [5] deals with Vitamin D3 receptor (Homo sapiens) (UniProt P11473). The experiment in a line: qHTS assay to identify small molecule antagonists of the vitamin D receptor (VDR) signaling pathway (AID 743223; active means well fitted inhibition curve with a large enough effect in the signal ratio in the repeat runs, not every such curve was filed as active; the % refers to the signal ratio; further: potency means the concentration at half of the fitted maximal effect). The procedure, abridged:
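Fluorescence from LiveBLAzer B/G FRET substrate, read after 2 h at room temperature, reflects beta-lactamase reporter activity in VDR-bla cells treated 16 h at 37C with compounds and agonist 1alpha,25-dihydroxyvitamin D3 (3 nM final).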

Assay [6] shares this target. The experiment in a line: qHTS assay to identify small molecule agonists of the vitamin D receptor (VDR) signaling pathway (AID 743222; calls by dose curve). The method, boiled down: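 Fluorescence from cleaved LiveBLAzer B/G FRET substrate served as readout. VDR-bla cells had been treated 16 h at 37C with test compounds in DMSO, following a 4 h settling period, and substrate was loaded for 2 h at RT.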

Each structure is given as a SMILES string. Results filed as inconclusive are left out. Calls of active or inactive are those of the source. Unless noted, the call rests on the fitted dose curve; in most records, active means well fitted curve in the direction sought with a large enough effect in the repeat runs; inconclusive means weak or mixed curves; inactive means no such curve, though single readings can be large; an effect the other way counts as inactive or inconclusive.

Vitamin D3 receptor (Homo sapiens), sequence (P11473 whole entry, looked up): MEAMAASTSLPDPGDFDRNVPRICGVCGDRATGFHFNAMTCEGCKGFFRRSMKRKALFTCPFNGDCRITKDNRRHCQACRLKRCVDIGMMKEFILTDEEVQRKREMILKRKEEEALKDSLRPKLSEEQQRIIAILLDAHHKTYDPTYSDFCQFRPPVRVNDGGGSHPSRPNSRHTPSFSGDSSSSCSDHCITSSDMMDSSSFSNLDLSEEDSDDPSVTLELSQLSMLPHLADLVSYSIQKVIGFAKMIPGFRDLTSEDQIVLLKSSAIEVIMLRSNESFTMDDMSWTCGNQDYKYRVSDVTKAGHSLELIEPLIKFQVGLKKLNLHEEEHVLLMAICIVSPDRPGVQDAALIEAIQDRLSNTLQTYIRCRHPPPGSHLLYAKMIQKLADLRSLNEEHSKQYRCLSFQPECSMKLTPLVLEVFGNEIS

Regarding `CCCCCCCCNC(C)C(O)c1ccc(SC(C)C)cc1` (centres undefined), the Potency is 9.44 µM (active) in assay [1], 8.41 µM (active) in assay [2], 18.8 µM (active) in assay [3] and 23.7 µM (active) in assay [4].

Regarding `O=[N+]([O-])c1cc([N+](=O)[O-])c2ccc(S(=O)(=O)O)cc2c1O`, the Potency result in assay [1], in assay [2], in assay [3] and in assay [4] was “inactive” in each case.

In the case of `CCCCCCCC[P+](CCCCCCCC)(CCCCCCCC)CCCCCCCC`, the Potency is 5.46 µM (active) in assay [1]; 7.71 µM (active) in assay [2]; 8.65 µM (active) in assay [3]; 17.3 µM (active) in assay [4]; 19.4 µM (active) in assay [5].

On to `CN(C)c1ccc(SC#N)cc1`, for which the Potency entry in assay [1], in assay [2], in assay [3], in assay [4] and in assay [6] was “inactive” in each case.

Take `CN(C)C(=O)C1(N2CCCCC2)CCN(CC[C@@]2(c3ccc(Cl)c(Cl)c3)CN(C(=O)c3ccccc3)CCO2)CC1`: the Potency is 11.5 µM (active) in assay [1], 16.2 µM (active) in assay [2], 16.2 µM (active) in assay [3] and 32.4 µM (active) in assay [4]. Also, the Potency entry in assay [6] was “inactive”.

Consider `CCCCCCCCCCn1cc[n+](CCCCCCCCCC)c1C`, for which the Potency in assay [1] is 7.77 µM (active); in assay [2] it was 13.8 µM (active); in assay [3], 39 µM (active); in assay [4] it was 34.7 µM (active); in assay [5], 19.5 µM (active).

Turning to `CC(NN)c1ccccc1` (centres undefined), the Potency entry in assay [1], in assay [2], in assay [3], in assay [4] and in assay [5] was “inactive” each time.

With `[Cl][Bi]([Cl])([c]1ccccc1)([c]1ccccc1)[c]1ccccc1`, the Potency was 5.46 µM (active) in assay [1], 4.87 µM (active) in assay [2], 5.46 µM (active) in assay [3] and 10.9 µM (active) in assay [4].

As to `CCCC(c1cc(C(C)(C)C)c(O)cc1C)c1cc(C(C)(C)C)c(O)cc1C`, the Potency was 11.1 µM (active) in assay [1], 19.7 µM (active) in assay [2], 12.5 µM (active) in assay [3] and 19.7 µM (active) in assay [4].

Turning to `CCN(CC)CCNC(=O)c1c(C)[nH]c(/C=C2\C(=O)Nc3ccc(F)cc32)c1C`, the Potency was 23.7 µM (active) in assay [1], 4.73 µM (active) in assay [2], 13.3 µM (active) in assay [3] and 21.1 µM (active) in assay [4].

For `CCc1cc(SCc2sc(-c3ccc(C(F)(F)F)cc3)nc2CN2CCN(c3ccc(OC)cc3)CC2)ccc1OCC(=O)O`, the Potency is 7.76 µM (active) in assay [1], 5.49 µM (active) in assay [2], 7.76 µM (active) in assay [3] and 19.5 µM (active) in assay [4].

As for `NC(=O)NS(=O)(=O)c1ccc(N)cc1`, the Potency result in assay [1], in assay [2], in assay [3] and in assay [4] was “inactive” each time.

For the molecule `C1CCCC1`, the Potency entry in assay [1], in assay [2], in assay [3], in assay [4], in assay [6] and in assay [5] was “inactive” in each case.

In the case of `CCCCCCCCCCCCCCCCCC[N+](C)(C)C`, the Potency in assay [1] is 13.8 µM (active); in assay [2], 27.6 µM (active); in assay [3] it was 24.6 µM (active); in assay [4] it was 55.1 µM (active).

In the case of `CN(C)[C@@H]1C(=O)C(C(N)=O)=C(O)[C@@]2(O)C(=O)C3=C(O)c4c(O)ccc(Cl)c4[C@@H](O)[C@H]3C[C@@H]12`, the Potency result in assay [1], in assay [2], in assay [3] and in assay [4] was “inactive” throughout.

Regarding `O=c1[nH]sc2ccccc12`, the Potency in assay [1] is 17.4 µM (active); in assay [2], 17.4 µM (active); in assay [3], 49 µM (active); in assay [4], 49 µM (active). Further, the Potency result in assay [6] was “inactive”.

In the case of `Oc1cc2ccccc2c2ccccc12`, the Potency in assay [1] is 6.92 µM (active); in assay [2], 5.49 µM (active); in assay [3], 11 µM (active); in assay [4], 9.77 µM (active).

For the molecule `O=C(Nc1cccc(C(F)(F)F)c1)c1cc(Br)cc(Br)c1O`, the Potency in assay [1] is 6.16 µM (active); in assay [2], 6.92 µM (active); in assay [3], 4.36 µM (active); in assay [4], 11 µM (active).

`[Cl][Au]([Cl])[Cl]`: the Potency was 3.09 µM (active) in assay [1], 9.77 µM (active) in assay [2], 2.75 µM (active) in assay [3] and 3.47 µM (active) in assay [4].

In the case of `O=[N+]([O-])c1ccccc1Nc1ccccc1`, the Potency result in assay [1], in assay [2], in assay [3], in assay [4], in assay [6] and in assay [5] was “inactive” in each case.

Regarding `CCCCCCCCCCCCCCCCCC[N+](C)(C)Cc1ccccc1`, the Potency in assay [1] was 11.1 µM (active); in assay [2], 13.9 µM (active); in assay [3], 19.7 µM (active); in assay [4], 27.8 µM (active); in assay [5], 22.1 µM (active).

`CCCCCCCCCCCC(=O)NCCCN(C)C`: the Potency in assay [1] is 21.9 µM (active); in assay [2], 38.9 µM (active); in assay [3] it was 34.7 µM (active); in assay [4], 49 µM (active); in assay [5] it was 27.5 µM (active).

For `CCN(C(=O)N(CC)c1ccccc1)c1ccccc1`, the Potency result in assay [1], in assay [2], in assay [3] and in assay [4] was “inactive” each time.

For `CN(C)[C@@H]1C(=O)C(C(N)=O)=C(O)[C@@]2(O)C(=O)C3=C(O)c4c(O)cccc4C[C@H]3C[C@@H]12`, the Potency result in assay [1], in assay [2], in assay [3] and in assay [4] was “inactive” in each case.

`Cc1cc(=O)oc2cc(N(C)C)ccc12`: the Potency result in assay [1], in assay [2], in assay [3] and in assay [4] was “inactive” in each case.

Consider `CCCCCCCC/C=C/CCCCCCCC1=NCCN1CCO`, for which the values for the Potency in assay [1] and in assay [3] were 30.9 µM (active) and 21.9 µM (active), respectively.

On to `CNc1ccc(O)cc1`, for which the results for the Potency in assay [1] and in assay [2] were 38.8 µM (active) and 43.6 µM (active), respectively. In assay [4], the Potency result is “inactive”.

`Oc1cccc(-c2c3nc(c(-c4cccc(O)c4)c4ccc([nH]4)c(-c4cccc(O)c4)c4nc(c(-c5cccc(O)c5)c5ccc2[nH]5)CC4)C=C3)c1`: the Potency in assay [1] was 13.3 µM (active); in assay [3], 21.1 µM (active).
